# Inconclusive results are not listed. A call without a number means that no potency is given here. Calls of active or inactive are those of the source. Calls follow the shape of the dose curve; as a rule, active = well fitted inhibition curve with a large enough effect; inconclusive = small, poorly fitted or top-dose-only effect; inactive = flat fitted curve, though single readings scatter.
# Experiments:
# [1] = target: Glutathione peroxidase 1 (Homo sapiens) (UniProt P07203); experiment: Primary qHTS Assay for Inhibitors of Recombinant Selenoprotein Glutathione Peroxidase 1 (GPX1) (AID 1845191)
# Glutathione peroxidase 1 (Homo sapiens), sequence (P07203 whole entry, looked up): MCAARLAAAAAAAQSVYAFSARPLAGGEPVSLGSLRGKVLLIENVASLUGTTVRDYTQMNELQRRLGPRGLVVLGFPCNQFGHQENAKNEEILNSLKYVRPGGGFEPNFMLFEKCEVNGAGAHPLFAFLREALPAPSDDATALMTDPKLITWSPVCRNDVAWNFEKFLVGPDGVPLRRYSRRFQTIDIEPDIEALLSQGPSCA
# Summary of the method: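 GPX1 10 nM, GR 100 nM, GSH 1 mM, NADPH 0.5 mM, CHP 0.5 mM (final). 30-min cpd preincubation, RT. Ex340/Em450 read t=0, t=15 min.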
# [2] = target: Phospholipid hydroperoxide glutathione peroxidase GPX4 (Homo sapiens) (UniProt P36969); experiment: Primary qHTS Assay for Inhibitors of Recombinant Selenoprotein Glutathione Peroxidase 4 (GPX4) (AID 1845192)
# Phospholipid hydroperoxide glutathione peroxidase GPX4 (Homo sapiens), sequence (P36969 whole entry, looked up): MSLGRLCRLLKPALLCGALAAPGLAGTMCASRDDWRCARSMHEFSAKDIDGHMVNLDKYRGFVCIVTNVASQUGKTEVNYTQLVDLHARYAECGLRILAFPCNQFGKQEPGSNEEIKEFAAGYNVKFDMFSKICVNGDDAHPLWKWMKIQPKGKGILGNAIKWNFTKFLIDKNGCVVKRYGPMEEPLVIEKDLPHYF
# Summary of the method: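 qHTS, GR-coupled: GPX4 200 nM + cpd 30 min RT → GSH 1 mM, NADPH 0.5 mM, GR 100 nM → CHP 0.5 mM start; fluor 340/450 at t0 and t15 min; no-enzyme wells as control.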
# Also: nearly all actives have a fitted effect of over 65% in size.
Structure (SMILES),Potency [1],Potency [2]
COc1c(C)c2c(c(O)c1C/C=C(\C)CCC(=O)O)C(=O)OC2,inactive,inactive
CC(=O)[C@H]1CC[C@H]2[C@@H]3C[C@H](C)C4=CC(=O)CC[C@]4(C)[C@H]3[C@@H](O)C[C@]12C,inactive,inactive
CC(=O)OCC(=O)[C@@]12N=C(C)O[C@@H]1C[C@H]1[C@@H]3CCC4=CC(=O)C=C[C@]4(C)[C@H]3[C@@H](O)C[C@@]12C,inactive,inactive
O=C(O)CNC(=O)c1ccccc1,inactive,inactive
c1ccc(CNCCNCc2ccccc2)cc1,inactive,inactive
CCC(=O)c1c(O)cc(O)cc1O,inactive,inactive
Oc1ccc(Cl)c2cccnc12,inactive,inactive
N[C@H](Cc1c[nH]c2ccccc12)C(=O)O,inactive,inactive
COc1cccc2c1C(=O)c1c(O)c3c(c(O)c1C2=O)C[C@@](O)(C(C)=O)C[C@@H]3O[C@H]1C[C@H](N)[C@H](O)[C@H](C)O1,inactive,inactive
CCCC(=O)Nc1ccc(OCC(O)CNC(C)C)c(C(C)=O)c1 (configuration not stated),inactive,inactive
Cc1c(C(C)C)c(=O)n(-c2ccccc2)n1C,inactive,inactive
CC(=O)Oc1ccc(C(c2ccc(OC(C)=O)cc2)c2ccccn2)cc1,inactive,inactive
NC(CO)(CO)CO,inactive,inactive
CCCCOc1cc(C(=O)NCCN(CC)CC)c2ccccc2n1,inactive,inactive
OC(CCN1CCCCC1)(c1ccccc1)c1ccccc1,inactive,inactive
CCCCCCCCCCCCCCCCOP(=O)([O-])OCC[N+](C)(C)C,inactive,inactive
